# Screening results: PubChem, The Scripps Research Institute Molecular Screening Center
# TEAD-YAP inh = TEAD-YAP interaction inhibition | HEK-TIYL cells, TEAD-Gal4/YAP UAS-luciferase luminescence | inhibition, % at 9.12 µM | actives 1.4% (n = 640,000) | AID 1259422; in the data active = inhibition above about 32%;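 also: 0% = median of test compound wells and 100% = reference inhibitor wells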
# MITF inh = inhibitors of human MITF. O75030. AlphaScreen MITF homodimerization, bead proximity signal. inhibition, % at 2.6 µM. actives 0.91% (n = 650,000); in the data active = inhibition above about 50%;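 also: 0% = vehicle wells with protein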
# Target sequence (O75030 whole entry, looked up): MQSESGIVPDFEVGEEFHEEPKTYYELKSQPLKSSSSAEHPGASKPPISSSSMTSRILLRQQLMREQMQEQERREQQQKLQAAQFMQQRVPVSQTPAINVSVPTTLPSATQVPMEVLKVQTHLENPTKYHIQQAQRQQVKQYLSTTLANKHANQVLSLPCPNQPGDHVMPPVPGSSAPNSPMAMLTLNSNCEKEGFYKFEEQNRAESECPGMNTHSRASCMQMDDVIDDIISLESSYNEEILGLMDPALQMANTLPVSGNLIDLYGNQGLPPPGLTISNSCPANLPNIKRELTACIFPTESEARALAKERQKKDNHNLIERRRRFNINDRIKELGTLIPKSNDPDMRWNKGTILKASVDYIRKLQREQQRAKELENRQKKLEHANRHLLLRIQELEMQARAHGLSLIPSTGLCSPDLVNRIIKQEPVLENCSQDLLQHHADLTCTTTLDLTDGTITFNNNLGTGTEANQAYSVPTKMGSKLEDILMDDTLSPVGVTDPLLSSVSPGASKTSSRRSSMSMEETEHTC
# GPR151 activ = activators of human GPR151; Q8TDV0; PathHunter beta-arrestin GPR151 cells, luminescence; activation, % at 11.2 µM; actives 1% (n = 650,000); in the data active = activation above about 4.9%;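 also: 0% = median of compound wells and 100% = cells with positive control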
# FBW7 act = human FBW7 E3 ligase activation, primary screen | normalized activity (activation), % at 26.1 µM | AlphaScreen FBW7–phospho-cyclin E peptide binding, activator screen | actives 0.13% (n = 650,000) | AID 1259310 | Q969H0; in the data active = normalized activity above about 1.9%;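 also: purified mutant Fbw7 with reduced substrate affinity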
# GPR151 confirm = human GPR151 activation, confirmation screen. GPR151 PathHunter beta-arrestin cells, luminescence, 90 min; % of EA-reagent control over plate median. activation, % at 11.2 µM. 6,700 tested, under 10 active. shares compounds with GPR151 activ;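 active = mean percent activation across replicates above the confirmation screen cutoff of 4.91%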
# GPR119 ag = activates human GPR119 in a GPR151 counter-screen. shares compounds with GPR151 activ. GPR119 PathHunter beta-arrestin cells, luminescence, 90 min; 0 = compound-well median, 100 = enzyme-acceptor control. activation, % at 11.2 µM. actives 0.3% (n = 6,700). AID 1508611;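 active = mean percent activation in the counterscreen above 29.09%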;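 also: counterscreen on off-target GPR119 to flag nonselective hits from the GPR151 activator screen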
# An asterisk follows results filed as active; . = not tested or not shown; ! = a repeat was not active. A selection: hits, their analogues and other compounds. The true share with any hit is near 3.5%.
SMILES,TEAD-YAP inh,MITF inh,GPR151 activ,FBW7 act,GPR151 confirm,GPR119 ag
COc1ccc(/C(O)=C2/C(=O)C(=O)N(CCN3CCOCC3)C2c2ccc(C(C)(C)C)cc2)cc1 (stereo not drawn),2.7,9.8,7.0*,-0.1,-0.7,-5.0
Cc1nc2c(ccc3nc(NC(=O)Cc4ccccc4)sc32)s1,-29.7,23.5,-0.9,0.0,.,.
COC(C(=O)Nc1cc(Cl)ccc1C)c1ccccc1 (stereo not drawn),-2.8,-1.0,0.4,0.1,.,.
CCCN(Cc1cccs1)C(=O)NCc1ccccc1,-4.9,5.5,8.1*,0.2,0.0,-11.8
O=C(NCCCc1ccncc1)C1CC12CCN(C(=O)c1cc(-c3ccccc3)no1)CC2 (stereo not drawn),5.7,17.2,6.1*,0.8,1.4,4.7
O=Cc1cccc(-c2ccc(NCCN3CCOCC3)nc2)c1,-57.6,14.0,5.2*,-0.6,0.4,-0.8
CCc1cc(C(=O)OC)c(NC(=O)c2cc(-c3ccc(C(C)C)cc3)nc3ccccc23)s1,-3.5,9.0,-0.9,-0.1,.,.
CCc1ccc2[nH]c3nc(N/N=C/c4ccc(O)cc4)nnc3c2c1,-4.5,-2.4,2.3,-0.1,.,.
Cc1cccc(CN2CCN(Cc3nc(-c4ccc(F)cc4)cs3)CC2CCO)n1 (stereo not drawn),0.7,-8.6,10.1*,-0.2,1.0,5.5
CC(C)CCNC(=O)c1cccn2c(=O)c3cc4ccccc4cc3nc12,-29.3,-4.1,0.4,-0.2,.,.
COc1ccc(C2=N/C(=C\c3ccc([N+](=O)[O-])cc3)C(=O)O2)cc1[N+](=O)[O-],1.1,22.3,-1.5,0.1,.,.
Cc1nc2cc(-c3cccc(F)c3)nn2c(NCCN)c1C,-62.2,-1.8,5.2*,-0.3,0.2,-4.8
O=C(/C=C/c1c(F)cccc1Cl)NCc1cccs1,-36.4,12.6,-2.0,0.7,.,.
CCCCc1ccc(NC(=O)c2ccccc2)cc1,-11.7,10.3,-6.2,0.1,.,.
CCOc1cc(C2C(C(=O)OC)=C(C)NC3=C2C(=O)c2ccccc23)cc(Cl)c1OC (stereo not drawn),-3.2,14.0,-0.2,-0.1,.,.
CC(=O)Nc1cccc(NC(=S)Nc2ccc(S(N)(=O)=O)cc2)c1,1.2,-2.2,-0.5,-0.2,.,.
Cc1ccc2oc(-c3cc(N)ccc3O)nc2c1,-34.8,7.2,-7.8,-0.1,.,.
CC(C)n1cnc2c(NCCN3CCOCC3)nc(Nc3ccc(-n4ccnc4)cc3)nc21,14.5,11.9,6.2*,0.0,-1.8,-15.2
Clc1ccc(/C=N/Nc2nncc3ccccc23)cc1Cl,-27.9,16.5,1.2,0.1,.,.
CC(C)NCC(O)COc1ccccc1 (stereo not drawn),6.6,-7.3,0.7,-0.1,.,.
O=C(N/N=C/c1ccccc1F)c1ccc(O)cc1O,0.0,20.6,-0.8,0.8,.,.
CN(C)C(=O)c1ccc(Nc2nnc(-c3ccc(C(N)=O)cc3)c3ccccc23)cc1,-5.9,-7.7,0.0,-0.1,.,.
CC12C=CC(C3OCCO3)(O1)C1C(=O)N(c3ccc(Cl)cc3)C(=O)C12 (stereo not drawn),12.3,5.2,6.4*,0.0,-0.3,-0.7
O=C(CCCc1ccccc1)NCCOc1ccccc1,-7.1,6.1,5.2*,0.3,-0.5,-1.3
CCCNc1ccnc2c(-c3cnn(Cc4ccccc4)c3)cnn12,-25.1,-17.7,-0.2,-0.3,.,.
SMILES,TEAD-YAP inh,MITF inh,GPR151 activ,FBW7 act,GPR151 confirm,GPR119 ag
COc1ccccc1/C=C/CNc1nc(C)c(-c2ccn(CCN3CCOCC3)n2)s1,-10.2,1.3,0.6,-0.1,.,.
c1ccc(-n2cnc3c(NCCN4CCOCC4)nc(NCCN4CCOCC4)nc32)cc1,6.0,7.1,-1.1,0.1,.,.
Cc1nc(N2CCN(C)CC2)c2c(C)c(C(=O)N3CCC(Cc4ccccc4)CC3)sc2n1,3.5,10.9,7.1*,0.0,-0.8,-9.3
CC1CCCCN1CC(=O)Nc1cccc(Br)c1 (stereo not drawn),5.6,-2.8,2.3,0.1,.,.
Cc1ccc(C2Nn3c(C)nnc3SC2C(=O)N2CCCCCC2)cc1 (stereo not drawn),-8.4,9.8,6.4*,0.6,0.2,7.1
COc1cccc(S(=O)(=O)N2CCC(c3nc(-c4cccs4)no3)CC2)c1,-5.4,17.0,8.3*,0.5,0.4,3.7
O=C(c1ccco1)N1CCN(Cc2c(O)ccc3ccccc23)CC1,4.8,8.0,-1.8,-0.1,.,.
O=C(O)c1ccc(N2C(=O)/C(=C\c3ccco3)SC2=S)cc1O,-8.0,38.2,-0.4,-0.2,.,.
N#CC1(C#N)CC(C=O)=C(N)C1(C#N)CC(=O)C12CC3CC(CC(C3)C1)C2 (stereo not drawn),5.8,4.0,14.3*,-0.2,0.8,6.9
Cc1onc(C(=O)Nc2sc3c(c2C#N)CCC3)c1[N+](=O)[O-],1.1,-16.9,-1.7,-0.2,.,.
CS(=O)(=O)N1CCN(C(=O)c2ccc(Cl)cc2)CC1,1.8,15.4,7.8*,0.2,1.0,11.2
O=C(CCl)N1CCCc2ccccc21,17.1,-5.0,11.0*,-0.6,-0.3,2.2
COCc1ccc(CN2CCCC(CNS(=O)(=O)c3ccc(OC)cc3)C2)o1 (stereo not drawn),10.4,19.4,4.9*,0.0,0.0,-4.8
Oc1ccc(Cl)cc1/C=N\Nc1nncc(-c2ccccc2)n1,-5.2,-5.3,7.4*,0.1,0.3,-7.9
Cc1ccc(-n2nc3cc(C)c(NC(=O)c4cccc([N+](=O)[O-])c4)cc3n2)cc1,-6.5,3.0,2.2,0.1,.,.
CC(C)=CCC[C@@H](C)C1CC[C@@]2(C)C3=C(CC[C@]12C)[C@@]1(C)CCC(O)C(C)(C)[C@@H]1CC3 (stereo partly drawn),6.5,-0.7,7.7*!,0.0,0.5,10.7
O=C(Nc1cccc(NC(=O)c2ccc(-c3cccc(Cl)c3)o2)c1)c1ccco1,-5.4,-0.1,-0.6,0.5,.,.
CCOC(=O)N1CCN(Cc2ccc(OC)c(Br)c2)CC1,-5.4,2.0,-0.8,0.0,.,.
O=C(Cn1c(=O)oc2ccccc21)NCc1ccco1,3.2,17.2,5.3*,0.0,-1.1,-0.4
Cc1ccc2c(c1)N(CC(=O)Nc1ccc(Cl)cc1)C(=O)C(C)O2 (stereo not drawn),8.3,-8.5,22.1*,0.3,0.8,5.8
O=C(NCc1ccc(Cl)cc1)C1C2C=CC3(CN(Cc4ccccc4)C(=O)C13)O2 (stereo not drawn),1.7,3.9,5.1*,-0.1,2.2,17.4
CC(=O)c1ccc(S(=O)(=O)N(Cc2cccs2)Cc2cccn2C)cc1,-6.3,-2.3,0.1,-0.3,.,.
NS(=O)(=O)c1ccc(NC(=S)NC(=O)C(c2ccccc2)c2ccccc2)cc1,-5.0,1.6,5.4*,-0.4,0.0,-5.7
O=C(c1ccc([N+](=O)[O-])o1)N1CCN(c2ccccc2O)CC1,10.7,11.2,-0.2,0.2,.,.
c1cc(NCCN2CCOCC2)nc(-c2ccc(N3CCOCC3)nc2)n1,5.6,10.5,6.1*,0.3,0.4,3.3
